PrP 5UTR inh = inhibition of PrP 5' UTR reporter expression | cell-based PrP 5' UTR mRNA reporter, plate reader | inhibition, % (no concentration beside the values) | actives 0.35% (n = 340,000); in the data active means inhibition above about 52%
FadD28 FP inh = blocks FadD28 binding to the bisubstrate probe; actives 0.22% (n = 360,000); inhibition, % at 12.5 µM; fluorescence polarization; in the data active means inhibition above about 8.5%, passing the limit was not always enough; inconclusive means no clear call, values can overlap the other calls
TcdB GH inh = blocks C. difficile toxin B glycohydrolase activity; P18177; AID 652162; TcdB glycohydrolase enzymatic assay, plate reader; inhibition, % at 9.99 µM; actives 0.24% (n = 350,000); in the data active means inhibition above about 10%
PfHsp40 rescue = restores yeast growth despite PfHsp40 toxicity; S. cerevisiae expressing PfHsp40, growth rescue, ATP luminescence; growth rescue, % at 12.5 µM; actives 0.68% (n = 340,000); in the data active means growth rescue above about 28%, passing the limit was not always enough; inconclusive means no clear call, values can overlap the other calls;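 further: yeast W303a lacking pdr1 and pdr3 grown in galactose medium; growth measured after three days at 30 °C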
BioA inh = inhibitors of Mycobacterium tuberculosis BioA enzyme | actives 0.096% (n = 360,000) | inhibition, % at 9.99 µM | purified M. tuberculosis BioA enzyme, plate reader; in the data active means inhibition above about 40%; inconclusive means no clear call, values can overlap the other calls
PrP UTR cherry = prion 5' UTR mRNA inhibition, cherry-pick retest; shares compounds with PrP 5UTR inh; cell-based prion protein 5' UTR reporter, plate reader; inhibition, % at 2.5 µM; actives 48% (n = 1,100); AID 504592; in the data active means inhibition above about 54%; inconclusive means no clear call, values can overlap the other calls
Hits are given with their value. Only some compounds are listed: those with a hit (about 1.1% of all), similar ones and a draw of the others.

Screening Cc1ccc(C(=O)N(Cc2ccco2)c2c(N)n(Cc3ccccc3)c(=O)[nH]c2=O)cc1 returned FadD28 FP inh inactive, TcdB GH inh inactive and BioA inh inactive.
For COC(=O)c1ccccc1NC(=O)C(C)c1ccc([N+](=O)[O-])cc1 (centres undefined) the results were PrP 5UTR inh 63.6, FadD28 FP inh inactive, TcdB GH inh inactive, PfHsp40 rescue inactive and PrP UTR cherry inactive.
COc1ccc(C[C@H]2NC[C@H](O)[C@H]2OC(C)=O)cc1 was read as PrP 5UTR inh 92.3, FadD28 FP inh inactive, TcdB GH inh inactive, PfHsp40 rescue inactive, BioA inh inactive and PrP UTR cherry 95.8.
COc1ccccc1N1CCN(C(=O)CSc2ncnc3scc(-c4ccccc4)c23)CC1 was read as PrP 5UTR inh inactive, FadD28 FP inh inactive, PfHsp40 rescue inactive and BioA inh inactive.
Screening C[C@H](O)C#Cc1cnc2c(c1)C(=O)N([C@H](C)CO)C[C@@H](C)[C@@H](CN(C)Cc1cccc(F)c1)O2 returned TcdB GH inh inactive and BioA inh inactive.
For Cc1nn(C)c(C)c1N1C(=O)c2cccc3c(N)ccc(c23)C1=O the results were PrP 5UTR inh inactive, FadD28 FP inh inactive, PfHsp40 rescue inactive and BioA inh inactive.
Screening Cc1ccc(S(=O)(=O)N(C)C[C@@H]2Oc3ncc(C#CC4(O)CCCC4)cc3C(=O)N([C@H](C)CO)C[C@H]2C)cc1 returned TcdB GH inh inactive and BioA inh inactive.
`CO[C@H]1CN(C)C(=O)c2cc(NC(=O)Nc3cccc(F)c3)ccc2OC[C@H](C)N(C(=O)C2CC2)C[C@H]1C` gave BioA inh inactive.
COc1ccc(CCNC(=O)C2CC2)cc1 was read as PrP 5UTR inh inactive, FadD28 FP inh inactive, TcdB GH inh inactive and PfHsp40 rescue inactive.
C[C@@H]1CN([C@H](C)CO)C(=O)Cc2cc(N(C)C)ccc2O[C@H]1CN(C)C(=O)Nc1ccc2c(c1)OCO2 was read as TcdB GH inh inactive and BioA inh inactive.
`CCCCN=C(C)C1=C(O)CSC1=O` gave PrP 5UTR inh 78, FadD28 FP inh inactive, PfHsp40 rescue inactive, BioA inh inactive and PrP UTR cherry inactive.
For Cc1ccc(OCC(=O)c2cc(C)n(-c3ccccc3)c2C)c([N+](=O)[O-])n1 the results were PrP 5UTR inh 59.7, FadD28 FP inh inactive, PfHsp40 rescue inactive and PrP UTR cherry 57.6.
Screening Cc1csc(NC(=O)c2nc(-c3ccccc3)n(-c3ccccc3)n2)n1 returned PrP 5UTR inh inactive, FadD28 FP inh inactive, PfHsp40 rescue inactive and BioA inh inactive.
Cc1ccccc1-c1cnc2c(c1)C(=O)N([C@@H](C)CO)C[C@H](C)[C@@H](CN(C)Cc1cccnc1)O2 was read as TcdB GH inh inactive and BioA inh inactive.
For C[C@]12CC[C@H]3[C@@H](CCC4=CC(=O)CC[C@@]43C)[C@@H]1CC[C@@H]2C(=O)CO the results were PrP 5UTR inh 76.1, FadD28 FP inh inactive, TcdB GH inh inactive, PfHsp40 rescue inactive, BioA inh inactive and PrP UTR cherry inactive.
`C/C(=N\NC(=O)c1n[nH]c2c1CCC2)c1cccs1` gave PrP 5UTR inh 75.9, FadD28 FP inh inactive, TcdB GH inh inactive, PfHsp40 rescue inactive, BioA inh inactive and PrP UTR cherry 73.0.
C/C(=N/Nc1ccc(C(=O)O)cc1)c1ccc2c(c1)Nc1ccccc1S2 was read as PrP 5UTR inh inactive, FadD28 FP inh 20, TcdB GH inh inactive and PfHsp40 rescue inactive.
For COC(=O)C[C@H]1CC[C@H]2[C@@H](COc3ccc(NC(=O)c4cc(C)on4)cc3C(=O)N2C)O1 the results were TcdB GH inh inactive and BioA inh inactive.
Screening COc1cccc2c1C(CO)N1C(C#N)C3CC(C(=O)O)C(C1C2)N3C (centres undefined) returned PrP 5UTR inh 69.3, FadD28 FP inh inactive, TcdB GH inh inactive, PfHsp40 rescue inactive, BioA inh inactive and PrP UTR cherry 75.0.
Screening COc1cccc2c1C(=O)c1c(O)c3c(c(O)c1C2=O)C[C@@](O)(C(=O)CO)C[C@@H]3O[C@H]1C[C@H](N)[C@H](O)[C@H](C)O1 returned PrP 5UTR inh 88.5, FadD28 FP inh 63.4, TcdB GH inh inactive, PfHsp40 rescue 146.1, BioA inh inactive and PrP UTR cherry 92.5.
Screening CCCCCCSc1ccc([C@H]2N[C@@](C)(C(=O)OC)[C@H]3C(=O)N(C)C(=O)[C@@H]23)cc1 returned PrP 5UTR inh inactive, FadD28 FP inh inactive, TcdB GH inh inactive, PfHsp40 rescue 39 and BioA inh inactive.
Screening CO[C@H]1CN(C)C(=O)c2ccc(NS(=O)(=O)CC(F)(F)F)cc2OC[C@H](C)N(Cc2ccccn2)C[C@@H]1C returned TcdB GH inh inactive and BioA inh inactive.
Screening Cc1ccc(NC(=O)c2cc3ccccc3oc2=N)cc1 returned PrP 5UTR inh 67, FadD28 FP inh inactive, TcdB GH inh inactive, PfHsp40 rescue inactive, BioA inh inactive and PrP UTR cherry inactive.
Screening CCN(CCO)c1ccc(N=Nc2cc(C)[nH]n2)cc1 returned PrP 5UTR inh 60.8, FadD28 FP inh inactive, TcdB GH inh inactive, PfHsp40 rescue inactive and PrP UTR cherry 62.2.
Screening COc1ccc(CN(C)CC(=O)Nc2ccccc2C(F)(F)F)cc1 returned PrP 5UTR inh 80.6, FadD28 FP inh inactive, TcdB GH inh inactive, PfHsp40 rescue inactive and PrP UTR cherry inactive.
For C[C@@H]1CN([C@H](C)CO)C(=O)c2cc(NC(=O)CCC(F)(F)F)ccc2O[C@@H](C)CCCCO[C@H]1CN(C)C(=O)c1ccncc1 the results were BioA inh inactive.
For O=C(NCCc1ccccc1)c1ccc2c(c1)OCCO2 the results were PrP 5UTR inh 88.2, FadD28 FP inh inactive, TcdB GH inh inactive, PfHsp40 rescue inactive, BioA inh inactive and PrP UTR cherry 83.1.
For CCNC(=O)[C@H]1[C@H](CO)[C@H]2Cn3c(cccc3=O)[C@@H]1N2CCC(F)(F)F the results were TcdB GH inh inactive and BioA inh inactive.
`Cc1ccc(S(=O)(=O)N(C)C)cc1NC(=O)COC(=O)CCC1CCCC1` gave PrP 5UTR inh inactive, FadD28 FP inh inactive, TcdB GH inh inactive and PfHsp40 rescue inactive.
For CCC1(O)C(=O)OCc2c1cc1n(c2=O)Cc2cc3c(N)cccc3nc2-1 (centres undefined) the results were PrP 5UTR inh 52.8, FadD28 FP inh inactive, TcdB GH inh inactive, PfHsp40 rescue inactive and PrP UTR cherry 90.3.
Nc1cc2c(cc1Br)-c1ccccc1C2=NO was read as PrP 5UTR inh inactive, FadD28 FP inh inactive, TcdB GH inh inactive, PfHsp40 rescue 47 and BioA inh inactive.
For Cc1ccc(S(=O)(=O)Nc2ccc3c(c2)CC(=O)N([C@@H](C)CO)C[C@@H](C)[C@@H](CN(C)C(=O)Nc2c(C)noc2C)O3)cc1 the results were TcdB GH inh inactive and BioA inh inactive.
For Nc1ccc(S(=O)(=O)Nc2nccs2)cc1N=Nc1ccccc1[N+](=O)[O-] the results were PrP 5UTR inh inactive, FadD28 FP inh 12, TcdB GH inh inactive and PfHsp40 rescue inactive.
